Pf Dd2 growth: inhibitors of Plasmodium falciparum Dd2 growth. P. falciparum Dd2 growth, SYBR Green, 72 h. Potency, µM (series often up to 28.9 µM), without a hit: at the top dose activity, negative = inhibition, most hits filed as inhibitors. 120,000 tested, 4.3% active; active = well fitted inhibition curve with a large enough effect;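 also: plate controls were DMSO vehicle for no effect and reference drug for full effect; nearly all actives have a fitted effect of over 65% in size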
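Infected erythrocytes (Dd2, 0.3% parasitemia, 2.5% hematocrit final) are added to compound in RPMI-1640/Albumax II medium, grown 72 h at 37C in low oxygen, then lysed with saponin/Triton-X containing SYBR Green and read by fluorescence.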
An asterisk follows results filed as active; i = inactive; [ ] = dose if it differs, or a comment. Many of the other results were omitted from the sample, so hits are more common in it than they were. Potency is read from the fitted curve at half-maximal effect.

SMILES	Pf Dd2 growth
O=C(c1ccoc1)N1CCC2(CCN(Cc3ccccn3)CC2)C(CO)C1 (stereo unspecified)	-5%
COCCN1C(=O)[C@@H]2C[C@@H](CN2C(=O)Cc2ccccc2)Oc2ccccc21	15%[44.1 µM]
Cc1cccc(C)c1CN1CC2(COCC1=O)CN(c1ccc(C(F)(F)F)cn1)C2	-1%[44.1 µM]
COCc1ccc2c(c1)c(OC(C)(C)C(=O)NCC1CC1)nn2Cc1ccccc1	4.5µM*
O=C(c1cccc(Cl)c1)N1CCn2c(nn(-c3ccc(C(F)(F)F)cc3)c2=O)C1	-27%
CN(C)CC(O)c1cc2n(n1)CCN(C(=O)CCc1ccc(=O)[nH]n1)C2 (stereo unspecified)	8%
COc1ccc(C2C=C(c3ccccc3)Nc3nc(NS(=O)(=O)c4ccc(Cl)cc4)nn32)cc1 (stereo unspecified)	4%
O=C1[C@@H]2C[C@@H](O)CN2C2(CN(Cc3ccccc3Cl)C2)C(=O)N1Cc1ccccc1F	-25%
CCN1C(=O)C2(CCN(S(=O)(=O)c3ccc(C)c(Cl)c3)CC2)c2ccccc21	i
Cc1ccc(-c2ccc(=O)n(C(C)C(=O)Nc3ccccc3Cl)n2)cc1C (stereo unspecified)	9%
COc1ccccc1NC(=O)CN1C(=O)C2(SCC(=O)N2c2ccc(C)c(C)c2)c2ccccc21 (stereo unspecified)	10µM*
Cc1cc(C)n(CCC(=O)NC2CCCN(c3cc(-c4ccc(Cl)cc4)[nH]n3)C2)n1 (stereo unspecified)	i
Cc1c(F)cccc1NC(=O)N1CC(c2nnc(-c3ccncc3)o2)C2(CCOCC2)C1 (stereo unspecified)	i
COc1cc(CNCC2CCOCC2)ccc1OCC(O)CN(C)C1CCCCC1 (stereo unspecified)	13µM*
Cc1ccccc1-c1nc2cc3c(cc2cc1CN1CCC[C@H]1CO)OCO3	-14%
CCOC(=O)c1c(C)oc2nc(C)nc(NCC3CCN(Cc4cccc(Cl)c4)CC3)c12	-18%
O=C(Nc1ncc(-c2cccc(F)c2)c2c1OCC2)c1cccnc1	38%[44.1 µM]
COc1ccc(C2Cn3nnc(C(=O)N4CCN(C(=O)c5ccccc5C)CC4)c3CO2)cc1 (stereo unspecified)	i
CN(C)C[C@@H]1CN(c2ccncn2)C[C@H]1NC(=O)COc1ccc(Cl)cc1	7.9µM*
COCC(=O)Nc1ccc(-c2noc([C@@H]3CCCN3Cc3cc4ccccc4o3)n2)cn1	-16%[44.1 µM]
O=c1[nH]c2cccnc2n1C1CC1	-19%[44.1 µM]
CO[C@H]1[C@H](NC(=O)c2ccc(=O)n(C)n2)c2ccccc2C12CCNCC2	11%
CN(Cc1cccnc1)c1nc2c(c(=O)[nH]1)CCN(Cc1cccc(F)c1)CC2	-5%[5.79 µM]
Cc1cc(C)n(CCC(=O)N2CCC(N3C[C@H](O)C[C@H]3C(=O)NC3CCCCC3)CC2)n1	-24%
Cn1cc(CN2CC[C@@H](c3ccc4c(c3)OCO4)[C@H](O)C2)c2ccccc21	8.9µM*
SMILES	Pf Dd2 growth
NC1CCCCN(Cc2ccc(-c3ccn[nH]3)s2)C1 (stereo unspecified)	-13%
CCn1ccc(C(=O)N2CCc3c(nc(-c4ccc(OC)cc4)[nH]c3=O)C2)n1	-29%
CC(=O)N1CC2(Cc3ccccc31)CN([S+](=O)([O-])c1ccc(C)cc1)C2	-17%
COc1cccc(S(=O)(=O)N2CCC3(CC2)N(C)C(=O)CS3=O)c1 (stereo unspecified)	2%
Cc1cc(NC(=O)c2ccc3c(c2)N(Cc2cccc(Cl)c2)C(=O)c2ccccc2S3(=O)=O)ccc1Br	8.9µM*
CCOc1ccc(CN(CCc2ccc3c(c2)OCO3)Cc2ccc(C)cc2)cc1	10µM*
CN(C1CCCCC1)S(=O)(=O)c1ccc2c(c1)c(=O)c(C(=O)NCc1ccc(F)cc1)cn2C	30%
COC[C@@H]1CN(C(=O)c2ccc(OC)cc2OC)C[C@H]1c1ccncc1	-14%
CCN1CCN(c2ccc(C(=O)N3CCC(N4CCOCC4)CC3)cn2)CC1	-7%
COCCO[C@H]1COCCN(C2CCOCC2)C1	-7%[44.1 µM]
CCN(CC)S(=O)(=O)c1ccc(C(=O)NCCSc2c(-c3ccc(C)cc3)[nH]c3ccccc23)cc1	10µM*
Cc1ccc(C(=O)N2CC3(C2)C(=O)Nc2ccccc23)cc1	2%[44.1 µM]
CC(C)NC(=O)C[C@@H]1c2nc(NC(=O)N3CCOCC3)sc2C[C@@H]2[C@](C)(CO)[C@H](O)CC[C@]21C	-16%
COc1ccc2c(CNCCc3ccco3)c(C(=O)O)n(Cc3ccc(C)cc3)c2c1	i
Cc1c(C(=O)NCc2ccc(F)cc2)sc2nc3n(c(=O)c12)CCC3	4%
Cc1ccccc1NC(=O)Cn1c(-c2cccc(Cl)c2)nc(C)c(CCO)c1=O	i
CCn1cnnc1CC1CCN(C(=O)CCC(=O)n2nc(C)c3ccccc32)CC1	-19%
Cc1cc(-c2ccnc(-c3nnc(C)n3CCN3CCOCC3)c2)ccn1	-15%[44.1 µM]
COc1cccc(C(=O)c2sc(Nc3ccc(C)cc3C)c(S(=O)(=O)c3ccccc3)c2N)c1	10µM*
Cc1ncc(CO)c2c1Oc1nc(-c3ccccc3F)nc(SCC(=O)N3CCCCC3)c1C2	-8%
O=C(c1ccncc1)N1CCC(c2nc(C3CCOCC3)no2)C1 (stereo unspecified)	-14%
COc1cccc(CN2CCc3c(cc(C(=O)Nc4cccc(C)c4C)n3C)C2)c1	4.5µM*
CCOC(=O)c1[nH]c2c(c1Cc1ccccc1)C(=O)CC(c1ccc(OC)cc1)C2 (stereo unspecified)	11µM*
COc1ccc(C(=O)N2CCCC(c3nc(-c4ccccc4)no3)CCNC(=O)CC2)c(OC)c1 (stereo unspecified)	7.1µM*
Cc1ccoc1C(=O)N1CCCn2ccnc2C1c1cnn(C)c1 (stereo unspecified)	-17%
SMILES	Pf Dd2 growth
CCOc1ccccc1C1NC(=O)N(CC(=O)Nc2ccccc2)C2=C1C(=O)OC2 (stereo unspecified)	i
CCOc1ccc(CCNC(=O)C2CCCN(c3nnc(C)c4c(C)n(-c5ccccc5)nc34)C2)cc1 (stereo unspecified)	7.9µM*
O=C(Cn1nc2c(cc1=O)CCCC2)NC1CCN(Cc2ccc(F)cc2)CC1	5%
Cc1ccccc1CSc1nc2cc(C(=O)NC3CCCC3)ccc2c(=O)n1Cc1ccccc1	i
Cc1ccccc1CSc1nc2c(sc3ccccc32)c(=O)n1CCCC(=O)NCCCOC(C)C	11µM*
O=S(=O)(Cc1ccccc1)N1CCC(Oc2ccc(-c3noc(C4CC4)n3)cc2)C1 (stereo unspecified)	i[5.79 µM]
Cc1cccc(N2CCN(C(=O)c3cnn(-c4cccc(Cl)c4C)c3C3CCNCC3)CC2)c1C	11µM*
CC(=O)N1CCC2(CC1)C(=NC1CCCCC1)NC(=O)N2c1cccnc1	37%
CCOC(=O)c1cnc2ccc(OC)cc2c1NCCc1ccc(OC)c(OC)c1	1µM*
O=C(O)C[C@@H]1CCN(Cc2ccccc2)C[C@@H]1CCN1C[C@@H]2C[C@H](C1)c1cccc(=O)n1C2	-10%
COCC1CN(Cc2c[nH]c3ccccc23)CC12CCNCC2 (stereo unspecified)	6%
O=C(NCC1CCN(c2cc(-c3ccccc3)[nH]n2)CC1)c1ccc[nH]c1=O	-28%
COCc1nc2nccc(-c3cccs3)n2n1	-22%
O=C(C1CCCC1)N1CCn2c(nn(-c3ccncc3)c2=O)C1	-7%[44.1 µM]
CCNC(=O)NCC1Cn2cccc2CN1C (stereo unspecified)	-16%
Cc1cccc(Cn2c(CNC(=O)c3ccccc3)nc3ccccc32)c1	-5%
O=C(CC1CCN(C(=O)NC2CCCCC2)C1)NCc1ccccc1 (stereo unspecified)	10%
Cc1cc(C)c(CNC(=O)c2nc(-c3ccccc3)cc3[nH]ccc23)c(=O)[nH]1	-1%[44.1 µM]
COCCNC(=O)c1nc(-c2ccc(F)cc2)c2ccccn12	i
